Some of the results follow. Results filed as inconclusive are left out. Values without a mark were called inactive. The source made the active and inactive calls.
What was measured:
[1] = biological target: Solute carrier family 12 member 5 (Homo sapiens) (UniProt Q9H2X9); experiment: retest of KCC2 transport modulators without sodium – cell-based, HEK293 KCC2, thallium flux, secondary assay, confirmation (AID 1713;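 active = thallium flux slope above the same plate's solvent-only control mean plus 3 SD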); details: FluoZin2 fluorescence, at 10 µM, active compounds read high
Sequence of Solute carrier family 12 member 5 (Homo sapiens) (Q9H2X9 whole entry, looked up): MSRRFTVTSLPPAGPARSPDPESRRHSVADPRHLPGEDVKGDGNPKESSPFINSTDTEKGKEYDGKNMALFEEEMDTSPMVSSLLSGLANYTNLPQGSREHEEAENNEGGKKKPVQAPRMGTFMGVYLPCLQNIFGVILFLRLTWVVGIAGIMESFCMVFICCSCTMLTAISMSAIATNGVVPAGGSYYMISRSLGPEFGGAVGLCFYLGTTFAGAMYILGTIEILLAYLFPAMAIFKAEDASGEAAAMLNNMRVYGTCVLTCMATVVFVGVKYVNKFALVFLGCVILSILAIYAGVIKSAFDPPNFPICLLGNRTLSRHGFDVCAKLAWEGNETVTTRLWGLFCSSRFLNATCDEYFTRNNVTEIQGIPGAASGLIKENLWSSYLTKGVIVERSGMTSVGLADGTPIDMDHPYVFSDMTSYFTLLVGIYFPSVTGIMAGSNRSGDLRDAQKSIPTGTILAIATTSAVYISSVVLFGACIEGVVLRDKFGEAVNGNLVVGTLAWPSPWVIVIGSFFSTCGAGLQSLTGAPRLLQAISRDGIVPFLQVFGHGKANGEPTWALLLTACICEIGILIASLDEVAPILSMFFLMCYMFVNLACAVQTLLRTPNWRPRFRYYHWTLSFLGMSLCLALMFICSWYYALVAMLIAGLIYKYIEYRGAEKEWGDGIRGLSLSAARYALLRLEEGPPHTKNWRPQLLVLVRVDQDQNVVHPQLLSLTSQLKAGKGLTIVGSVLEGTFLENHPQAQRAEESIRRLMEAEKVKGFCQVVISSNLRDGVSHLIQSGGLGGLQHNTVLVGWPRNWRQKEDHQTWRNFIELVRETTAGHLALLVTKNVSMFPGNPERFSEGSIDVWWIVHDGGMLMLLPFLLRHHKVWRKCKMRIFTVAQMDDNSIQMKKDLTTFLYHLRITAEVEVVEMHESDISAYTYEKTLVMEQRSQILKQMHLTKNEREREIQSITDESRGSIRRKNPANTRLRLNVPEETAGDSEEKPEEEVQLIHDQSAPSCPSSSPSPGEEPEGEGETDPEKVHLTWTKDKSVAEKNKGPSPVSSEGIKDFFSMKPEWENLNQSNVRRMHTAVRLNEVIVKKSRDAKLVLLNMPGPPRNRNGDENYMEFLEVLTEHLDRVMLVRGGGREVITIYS

PubChem AID 1714 = details: HEK293-KCC2 + bumetanide/ouabain, thallium flux FluoZin2; at 10 µM; active compounds read high
[2] = biological target: Solute carrier family 12 member 5 (Homo sapiens) (UniProt Q9H2X9); experiment: retest of KCC2 transport modulation, ouabain-free – cell-based, HEK293 KCC2, thallium flux, FluoZin2, secondary assay 2, confirmation (AID 1715;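 active = thallium flux slope more than 3 SD above or below the plate's solvent-only control mean, mostly below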;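 also: raw slope with 0.1% DMSO as baseline and bumetanide as block control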); details: HEK293-KCC2, thallium flux FluoZin2 fluorescence; at 10 µM; actives lie on both sides; F/F0 rise rate, 10–20 s post-thallium
[3] = compound effects on native HEK Tl+ uptake – HEK cells, counterscreen 1, counter-screen for KCC2 modulator project, confirmation (AID 1716); details: HEK293 parental cells, thallium flux FluoZin2, ouabain; at 10 µM; baseline-ratio fluorescence slope, 10–20 s after thallium
[4] = biological target: Solute carrier family 12 member 5 (Homo sapiens) (UniProt Q9H2X9); experiment: modulation of KCC2 thallium flux in HEK cells – cell-based, ouabain, retest, confirmation (AID 1717;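 active = thallium flux slope beyond 3 SD from same-plate DMSO control mean in most replicates, usually higher, sometimes lower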;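 also: slope of initial-normalized fluorescence between seconds 10 and 20 after thallium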); details: HEK293-KCC2, thallium flux FluoZin2 fluorescence, at 10 µM, bidirectional: low = inhibitor, high = activator
[5] = native HEK Tl+ uptake effects, second counter-screen – HEK cells, counterscreen 2, counter-screen for KCC2 modulator project, confirmation (AID 1718;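 active = thallium flux slope above the same plate's solvent-control mean plus 3 SD in both duplicate wells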;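 also: run without ouabain in cells lacking the KCC2 cotransporter; slope of fluorescence scaled to its starting value between 10 and 20 s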); details: HEK293 parental, thallium flux FluoZin-2 fluorescence slope; at 10 µM

Row | Structure (SMILES) | normalised thallium flux (F/F0 slope) [1] | normalized thallium flux (PubChem AID 1714) | normalized thallium flux [2] | thallium flux rate (normalised fluorescence) [3] | raw Tl+ flux slope (below DMSO = inhibition, above = activation) [4] | thallium flux slope [5]
1 | Cc1ccc(C2CC(=O)NC(SCC(=O)OCc3ccccc3)=C2C#N)o1 (centres undefined) | 0.0147 | 0.00407 | 0.0273 | 0.00691 | 0.0133 (active) | 0.00974
2 | Cc1oc(C(N)=O)cc1COc1ccc(C(N)=O)cc1 | 0.01 | 0.00743 | 0.0348 | 0.00438 | 0.0196 | 0.0116
3 | COc1cccc(-c2nc(S(=O)(=O)c3ccccc3)c(N3CCOCC3)o2)c1 | 0.00627 | 0.0046 | 0.0314 | 0.00767 | 0.0193 | 0.0105
4 | O=C(CCC(=O)OCc1cccc(C(=O)Oc2ccccc2)c1)Nc1cccc2ccccc12 | 0.00618 | 0.00434 | 0.0284 | 0.00695 | 0.0171 | 0.00997
5 | COc1ccc(NC(=O)c2ccccc2[N+](=O)[O-])cc1OC | 0.00704 | 0.00505 | 0.0299 | 0.00749 | 0.0198 | 0.0109
6 | O=C(NC(CC(=O)N1CCN(c2ccccc2)CC1)c1ccccc1)c1ccccc1Cl (centres undefined) | 0.00747 | 0.00528 | 0.0333 | 0.00637 | 0.019 | 0.00971
7 | CNC(=O)/C(=C\C=C\c1ccccc1)NC(=O)c1ccc([N+](=O)[O-])cc1 | 0.00733 | 0.00498 | 0.0219 (active) | 0.00796 | 0.0141 (active) | 0.0103
8 | Cc1cs/c(=N\N=C\c2ccc(O)cc2)n1Cc1ccco1 | 0.00586 | 0.00375 | 0.0253 (active) | 0.00654 | 0.0162 | 0.0101
9 | Oc1ccccc1/C=N/n1c(-c2cccs2)n[nH]c1=S | 0.02 (active) | 0.0602 (active) | 0.0326 | 0.0173 (active) | 0.0288 (active) | 0.0224 (active)
10 | CCc1cc(-c2n[nH]c(=S)n2CC(C)C)cs1 | 0.0137 (active) | 0.0351 (active) | 0.0359 | 0.0146 (active) | 0.0381 (active) | 0.0129 (active)
11 | Cc1onc(-c2ccccc2)c1C(=O)NNC(=S)NC(=O)c1ccc(F)cc1 | 0.00605 | 0.0254 (active) | 0.0354 | 0.018 (active) | 0.0299 (active) | 0.0217 (active)
12 | S=c1ccc2ccccc2[nH]1 | 0.0228 (active) | 0.0237 (active) | 0.0335 | 0.0196 (active) | 0.0247 (active) | 0.0209 (active)
13 | COc1ccc(C(=O)NC(=S)NNC(=O)c2c(-c3ccccc3)noc2C)cc1 | 0.00558 | 0.0445 (active) | 0.0501 (active) | 0.0354 (active) | 0.0401 (active) | 0.0396 (active)
14 | O=C(NC(=S)N1CCc2ccccc21)c1ccco1 | 0.00899 (active) | 0.0451 (active) | 0.0395 (active) | 0.0311 (active) | 0.0407 (active) | 0.0243 (active)
15 | CCn1c(SCc2ccccc2)nc2c(c1=O)SCC2 | 0.00954 | 0.00493 | 0.0352 | 0.00537 (active) | 0.0198 | 0.00988
16 | O=C(COC(=O)c1cc([N+](=O)[O-])ccc1NCc1ccccc1)NC1CCCCC1 | 0.00664 | 0.00478 | 0.0252 (active) | 0.00762 | 0.0168 (active) | 0.0115
17 | CN(C)c1nc(=Nc2cccc(Cl)c2)ss1 | 0.0466 (active) | 0.104 (active) | 0.0563 (active) | 0.0721 (active) | 0.0696 (active) | 0.0487 (active)
18 | O=C(Nc1nnc(C2COc3ccccc3O2)o1)c1ccc(F)cc1 (centres undefined) | 0.0197 (active) | 0.06 (active) | 0.032 | 0.0287 (active) | 0.0495 (active) | 0.0126 (active)
19 | Cc1cccc(NC(=S)NC(=O)c2ccc(Br)o2)c1 | 0.0193 (active) | 0.142 (active) | 0.0972 (active) | 0.129 (active) | 0.124 (active) | 0.0866 (active)
20 | O=C(CSc1nnc(-c2cccs2)n1Cc1ccccc1)N1CCc2ccccc2C1 | 0.00645 | 0.00334 (active) | 0.0237 (active) | 0.00608 (active) | 0.0136 (active) | 0.00891 (active)

Row | Structure (SMILES) | normalised thallium flux (F/F0 slope) [1] | normalized thallium flux (PubChem AID 1714) | normalized thallium flux [2] | thallium flux rate (normalised fluorescence) [3] | raw Tl+ flux slope (below DMSO = inhibition, above = activation) [4] | thallium flux slope [5]
21 | C/C(=N\NC(=S)Nc1ccc(C)cc1)c1cc2ccccc2o1 | 0.00692 | 0.0677 (active) | 0.0558 (active) | 0.0375 (active) | 0.0575 (active) | 0.0352 (active)
22 | COCCNc1nc(-n2nc(C)cc2C)nc2sc3c(c12)CCCC3 | 0.00873 | 0.00523 | 0.0328 | 0.00524 (active) | 0.0165 (active) | 0.00908
23 | S=c1[nH]nc(Nc2ccccc2)s1 | 0.00869 | 0.00545 | 0.026 (active) | 0.00742 | 0.0108 (active) | 0.00974
24 | CCOC(=O)c1c(C)[nH]c(C)c1C(=O)CSc1nc(N)cc(N)n1 | 0.00797 | 0.00434 | 0.0294 | 0.00758 | 0.0193 | 0.0105
25 | O=C(Nc1nc2c(F)cc(F)cc2s1)C1COc2ccccc2O1 (centres undefined) | 0.017 (active) | 0.0963 (active) | 0.0398 | 0.0378 (active) | 0.0383 (active) | 0.0155 (active)
26 | O=C(O)CCN(Cc1ccccc1)S(=O)(=O)c1c(Cl)cccc1Cl | 0.00789 | 0.00499 | 0.027 (active) | 0.00714 | 0.012 (active) | 0.0112
27 | Cc1ccc(Nc2nnc(SCC(=O)c3cc4ccccc4o3)s2)cc1C | 0.00887 | 0.00668 | 0.0195 (active) | 0.00694 | 0.00819 (active) | 0.00899
28 | Cc1nn(-c2ccccc2)c2sc(C(=O)N(Cc3ccco3)C(C)C(=O)NC(C)(C)C)cc12 (centres undefined) | 0.00786 | 0.00436 | 0.0324 | 0.00693 | 0.0198 | 0.0103
29 | O=c1oc2ccccc2cc1-c1cn(-c2ccccc2)c(=S)[nH]1 | 0.00633 | 0.0198 (active) | 0.0319 | 0.0191 (active) | 0.0289 (active) | 0.0141 (active)
30 | COc1cccc(CNC(=O)Cc2csc(Nc3nc(=S)[nH]c4ccccc34)n2)c1 | 0.0104 | 0.0662 (active) | 0.0329 | 0.0306 (active) | 0.0519 (active) | 0.0141 (active)
31 | O=c1[nH]c2ccccc2s1 | 0.00622 | 0.00492 | 0.0299 | 0.00725 | 0.0175 | 0.00982
32 | O=C1/C(=C\c2ccsc2)NC(=S)N1c1ccccc1 | 0.024 (active) | 0.0414 (active) | 0.039 (active) | 0.0238 (active) | 0.0341 (active) | 0.024 (active)
33 | O=C(NNc1ccccc1Cl)C(O)(c1cccc(C(F)(F)F)c1)c1cccc(C(F)(F)F)c1 | 0.0066 | 0.018 (active) | 0.035 | 0.0219 (active) | 0.0285 (active) | 0.018 (active)
34 | O=C(CSCc1ccccc1)N1CCc2ccccc21 | 0.00671 | 0.00485 | 0.027 | 0.0071 | 0.0219 (active) | 0.00997
35 | c1cncc(-c2nnc3n2C2(CCCCC2)Cc2ccccc2-3)c1 | 0.0161 | 0.00468 | 0.0275 | 0.00718 | 0.0153 | 0.00983
36 | C=CCn1c(=S)[nH]c2scc(-c3ccco3)c2c1=O | 0.0122 (active) | 0.0771 (active) | 0.0916 (active) | 0.0914 (active) | 0.0814 (active) | 0.0843 (active)
37 | COc1ccc(CNC(=O)CCn2cccc2)cc1 | 0.0171 | 0.00443 | 0.0307 | 0.00777 | 0.0168 | 0.0101
38 | CCCCn1c(=S)[nH]c2ccccc2c1=O | 0.05 (active) | 0.179 (active) | 0.0834 (active) | 0.114 (active) | 0.145 (active) | 0.0577 (active)
39 | COc1ccc(CN2CCCCC2C)cc1OC (centres undefined) | 0.00901 | 0.00633 | 0.0321 | 0.00759 | 0.0191 | 0.011
40 | COc1ccc(-c2cn(-c3ccc(OC)cc3)c(=S)[nH]2)cc1 | 0.00623 | 0.0216 (active) | 0.0299 | 0.0163 (active) |  | 0.0135 (active)
